Assay [1] in a line: compounds binding Alexa647 anti-His antibody – biochemical, small-molecule microarray, 635 nm fluorescence, artefact control for SMM control protein annotation, primary screen (AID 1128).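 Note: score merges feature fluorescence with signal-to-noise for each printed compound spot.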 As to conditions: higher = more signal.
Assay [2] concerns Human papillomavirus type 1a E7 protein (residues 1-88). The assay is described as follows: HPV1a E7 small-molecule binders, primary screen, biochemical, small-molecule microarray, residues 1-88, 635 nm (AID 1129). The following applies: small-molecule microarray binding, fluorescence 635 nm; higher = more signal.
The target in assay [3] is Focal adhesion kinase 1 (Homo sapiens) (UniProt Q05397). The assay is described as follows: PTK2 protein binding on printed compound slides – biochemical, small-molecule microarray, 635/667 nm fluorescence, BSA, DTT, primary screen (AID 1130).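 Note: composite of spot emission at 667 nm and signal to noise over triplicate slides.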 The following applies: 635 nm fluorescence, higher = more signal.
Sequence of Focal adhesion kinase 1 (Homo sapiens) (Q05397 whole entry, looked up): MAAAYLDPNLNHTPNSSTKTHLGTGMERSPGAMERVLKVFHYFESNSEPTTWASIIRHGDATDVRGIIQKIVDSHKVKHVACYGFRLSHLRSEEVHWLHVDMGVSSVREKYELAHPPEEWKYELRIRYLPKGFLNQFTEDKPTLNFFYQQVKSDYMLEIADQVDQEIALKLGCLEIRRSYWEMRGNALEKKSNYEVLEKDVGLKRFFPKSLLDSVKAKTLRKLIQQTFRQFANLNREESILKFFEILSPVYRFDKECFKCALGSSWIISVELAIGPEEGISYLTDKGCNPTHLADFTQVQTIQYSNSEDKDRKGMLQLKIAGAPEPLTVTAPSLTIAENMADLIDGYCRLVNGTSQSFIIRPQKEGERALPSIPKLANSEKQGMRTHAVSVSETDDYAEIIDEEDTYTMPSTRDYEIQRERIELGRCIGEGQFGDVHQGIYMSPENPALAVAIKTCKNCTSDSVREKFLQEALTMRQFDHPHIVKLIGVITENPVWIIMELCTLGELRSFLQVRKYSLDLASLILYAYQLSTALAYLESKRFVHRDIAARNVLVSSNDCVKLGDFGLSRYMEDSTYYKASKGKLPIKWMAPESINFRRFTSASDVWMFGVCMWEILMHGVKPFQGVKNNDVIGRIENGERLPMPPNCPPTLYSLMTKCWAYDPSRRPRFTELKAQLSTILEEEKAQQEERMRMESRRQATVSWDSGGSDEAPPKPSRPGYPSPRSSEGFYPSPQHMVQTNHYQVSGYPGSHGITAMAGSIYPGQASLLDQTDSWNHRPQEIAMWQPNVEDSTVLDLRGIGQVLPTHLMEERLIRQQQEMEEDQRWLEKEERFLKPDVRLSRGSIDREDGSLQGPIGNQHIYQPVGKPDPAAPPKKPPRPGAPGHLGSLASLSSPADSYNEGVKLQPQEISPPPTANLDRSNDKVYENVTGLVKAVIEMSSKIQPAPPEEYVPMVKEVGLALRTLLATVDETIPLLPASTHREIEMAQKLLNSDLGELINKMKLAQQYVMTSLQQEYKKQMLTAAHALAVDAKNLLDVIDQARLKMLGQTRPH
The test system of assay [4] is Fibrinogen (Alexa647-labelled). The assay is described as follows: Alexa647-fibrinogen binding to printed small molecules – biochemical, small-molecule microarray, 635/667 nm fluorescence, artefact control for SMM control-protein annotation, profiling panel (AID 1131).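 Note: z-score merges 667 nm fluorescence with per-spot signal-to-noise over triplicate slides.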 As to conditions: fibrinogen-A647 binding fluorescence, higher = more signal.
The target in assay [5] is Follistatin (Homo sapiens) (UniProt P19883). The assay is described as follows: FST protein binding to printed compounds – biochemical, small-molecule microarray, 635/667 nm fluorescence, primary screen (AID 1132). As to conditions: 635 nm fluorescence, higher = more signal.
Sequence of Follistatin (Homo sapiens) (P19883 whole entry, looked up): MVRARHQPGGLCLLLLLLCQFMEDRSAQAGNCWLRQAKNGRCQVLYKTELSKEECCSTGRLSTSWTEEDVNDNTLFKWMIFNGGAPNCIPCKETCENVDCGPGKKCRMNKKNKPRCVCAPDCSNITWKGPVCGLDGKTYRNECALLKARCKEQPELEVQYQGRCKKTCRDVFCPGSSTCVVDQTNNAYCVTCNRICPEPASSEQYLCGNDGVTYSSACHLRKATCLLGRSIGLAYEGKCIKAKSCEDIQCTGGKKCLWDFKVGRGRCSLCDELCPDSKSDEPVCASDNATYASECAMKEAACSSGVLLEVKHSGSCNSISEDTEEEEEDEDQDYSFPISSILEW
Assay [6] concerns the target Fibroblast growth factor 2 (Homo sapiens) (UniProt P09038). The assay is described as follows: basic fibroblast growth factor binding to printed compounds – biochemical, small-molecule microarray, 635/667 nm fluorescence, primary screen (AID 1133). As to conditions: FGF2, fluorescence 635/667, higher = more signal.
Assay [7] in a line: JC-1 mitochondrial potential readout, lung cancer cells – cell-based, A549, JC-1 fluorescence, basal, 24 h, 100 nL, profiling panel (AID 1138).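 Note: A549 lung adenocarcinoma cells under basal conditions with no added stimulus; test concentration not given here.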 The following applies: higher = more signal.
The next assay concerns Lefty1. The assay is described as follows: Lefty1 protein binding to printed compounds – biochemical, small-molecule microarray, 635/667 nm fluorescence, primary screen (AID 1139). The following applies: fluorescence 635/667, higher = more signal.
Assay [8] has as its system wheat germ agglutinin (Triticum aestivum), Alexa647-labelled. The assay is described as follows: Alexa647-WGA lectin binding to printed small molecules – biochemical, small-molecule microarray, 635/667 nm fluorescence, artefact control for SMM control-protein annotation, profiling panel (AID 1140).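 Note: score merges 667 nm feature emission with signal to noise over triplicate slides.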 As to conditions: WGA-A647 binding, 635 nm fluorescence, higher = more signal.

Assay [9] concerns the target Luciferin 4-monooxygenase (Photinus pyralis) (UniProt P08659). The assay is described as follows: inhibition of purified Photinus pyralis luciferase – biochemical, luminescence, purified enzyme, 2006 set, primary screen (AID 1141).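 Note: cell-free assay with purified firefly luciferase at 100 ng per well in PBS; test concentration not given here.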 As to conditions: purified firefly luciferase, SteadyGlo luminescence, 30 min; higher = more signal, called active from +8 up or from −8 down.

Assay [10] concerns Wnt5a (protein binding on small-molecule microarray). The assay is described as follows: small molecules binding Wnt5a protein – biophysical, small-molecule microarray, 635/667 nm fluorescence, primary screen (AID 1142).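 Note: fluorescence read at 667 nm with signal to noise per printed feature.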 As to conditions: 635 nm fluorescence, higher = more signal.
Assay [11] in a line: ATP-based viability of Huh7 replicon cells – cell-based, CellTiter-Glo luminescence, basal, 48 h, cytotoxicity control for HCV replication inhibitor project, primary screen (AID 1143).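 Note: Huh7 hepatoma cells carrying a hepatitis C replication reporter with no stimulus; test concentration not given here.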 The following applies: higher = more signal, called active from +8 up or from −8 down. On the technique in general: A replicon is a self-replicating genome or part of one, used to study replication in cells.

Assay [12] in a line: Pseudomonas biofilm growth suppression – PAO1 strain, BacTiter-Glo luminescence, LB-PBS, primary screen (AID 1144). The following applies: P. aeruginosa PAO1 biofilm, 12 h, higher = more signal.
Assay [13] is described as follows: basal CRE-LacZ reporter activity in PC12 – cell-based, unstimulated, primary screen (AID 1145). The following applies: no forskolin, luminescence, 4.5 h, higher = more signal, called active from +8 up or from −8 down.
The nature of assay [14]: forskolin-driven CRE-LacZ activity in PC12 – cell-based, CRE-LacZ reporter, forskolin-stimulated, primary screen (AID 1146).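 Note: PC12 cells with 6xCRE LacZ reporter stimulated by forskolin 10 µM; beta-galactosidase reporter signal reflecting CREB driven transcription.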 The following applies: luminescence, 4.5 h, higher = more signal, called active from +8 up or from −8 down.
For assay [15], the target named is Streptavidin (Streptomyces avidinii) (UniProt P22629). The assay is described as follows: compounds binding control protein streptavidin – biophysical, small-molecule microarray, 635/667 nm fluorescence, artefact control for SMM compound annotation, primary screen (AID 1147).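 Note: signal reflects streptavidin binding to arrayed compounds as a control protein.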 As to conditions: higher = more signal.
Sequence of Streptavidin (Streptomyces avidinii) (P22629 whole entry, looked up): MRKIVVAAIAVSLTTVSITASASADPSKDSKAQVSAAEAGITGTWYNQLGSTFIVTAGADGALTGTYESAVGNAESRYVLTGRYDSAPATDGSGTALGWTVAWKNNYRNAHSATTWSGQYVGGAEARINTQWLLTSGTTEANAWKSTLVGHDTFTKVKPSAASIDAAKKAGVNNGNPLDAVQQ
A short description of assay [16]: probe aInhba binding on compound microarray – biochemical, small-molecule microarray, 635/667 nm fluorescence, primary screen (AID 1148).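 Note: score merges 667nm spot fluorescence with signal-to-noise for antibody binding to printed compounds.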 As to conditions: higher = more signal.
For assay [17], the target named is Torsin-1A (Homo sapiens) (UniProt O14656). The assay is described as follows: TOR1A wild-type binding on microarray – cell lysate, small-molecule microarray, lysate, 635/667 nm, primary screen (AID 1149). As to conditions: COS7 hTOR1A-WT lysate, 635 nm fluorescence, higher = more signal.
Sequence of Torsin-1A (Homo sapiens) (O14656 whole entry, looked up): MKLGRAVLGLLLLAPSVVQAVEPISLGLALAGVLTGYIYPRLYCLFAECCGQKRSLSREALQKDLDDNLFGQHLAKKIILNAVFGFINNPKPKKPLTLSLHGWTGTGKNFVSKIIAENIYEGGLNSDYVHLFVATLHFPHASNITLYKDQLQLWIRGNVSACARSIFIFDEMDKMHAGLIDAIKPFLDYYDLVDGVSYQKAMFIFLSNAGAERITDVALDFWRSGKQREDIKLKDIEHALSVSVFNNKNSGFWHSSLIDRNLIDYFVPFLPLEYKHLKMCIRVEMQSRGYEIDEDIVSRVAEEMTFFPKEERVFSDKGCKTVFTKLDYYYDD
The target is the same in assay [18]. The assay is described as follows: torsin A mutant lysate binding on microarrays – cell lysate, small-molecule microarray, COS7 lysate, 635/667 nm fluorescence, primary screen (AID 1150).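 Note: score pools 667 nm emission and signal to noise measuring lysate protein binding.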 As to conditions: COS7 hTOR1A mutant lysate, 635 nm fluorescence, higher = more signal.
The subject of assay [19] is Sonic hedgehog protein (Shh). The assay is described as follows: Sonic hedgehog microarray binding compounds – biochemical, small-molecule microarray, 635/667 nm fluorescence, primary screen (AID 1151).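 Note: Shh protein binding to compounds spotted on small-molecule microarray slides; score combines spot fluorescence intensity with signal-to-noise across triplicate slides.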 As to conditions: 635 nm fluorescence, higher = more signal.

The source made the active and inactive calls. Unless noted, the rule behind the calls is not given here.

Among the data in PubChem BioAssay are composite z-score and z-score values, retold here.

Sequence of Luciferin 4-monooxygenase (Photinus pyralis) (P08659 whole entry, looked up): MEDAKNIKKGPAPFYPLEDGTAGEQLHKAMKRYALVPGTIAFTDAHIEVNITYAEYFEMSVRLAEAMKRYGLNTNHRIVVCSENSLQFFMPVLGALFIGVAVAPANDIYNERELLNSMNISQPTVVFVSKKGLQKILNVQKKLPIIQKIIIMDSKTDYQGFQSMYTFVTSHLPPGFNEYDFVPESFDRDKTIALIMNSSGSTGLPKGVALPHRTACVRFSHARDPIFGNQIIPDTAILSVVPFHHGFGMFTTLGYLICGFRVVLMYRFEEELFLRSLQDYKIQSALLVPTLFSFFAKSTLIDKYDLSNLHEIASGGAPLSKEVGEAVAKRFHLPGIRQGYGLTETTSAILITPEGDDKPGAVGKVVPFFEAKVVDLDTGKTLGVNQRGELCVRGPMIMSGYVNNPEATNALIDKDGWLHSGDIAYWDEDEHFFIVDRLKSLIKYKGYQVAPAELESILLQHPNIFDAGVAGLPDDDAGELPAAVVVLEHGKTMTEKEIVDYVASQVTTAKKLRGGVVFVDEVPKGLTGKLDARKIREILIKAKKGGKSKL
Sequence of Fibroblast growth factor 2 (Homo sapiens) (P09038 whole entry, looked up): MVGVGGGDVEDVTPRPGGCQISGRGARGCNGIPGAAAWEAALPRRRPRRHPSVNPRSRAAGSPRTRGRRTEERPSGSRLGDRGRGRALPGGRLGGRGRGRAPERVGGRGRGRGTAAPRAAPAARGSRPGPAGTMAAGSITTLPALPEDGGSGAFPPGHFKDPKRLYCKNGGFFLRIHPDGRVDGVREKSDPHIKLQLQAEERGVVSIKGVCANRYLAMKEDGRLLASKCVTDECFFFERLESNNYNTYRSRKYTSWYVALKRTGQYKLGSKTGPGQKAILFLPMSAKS

With `CCOC(=O)[C@H](Cc1ccccc1)NC(=O)CCC1CC(OC(=O)NCc2cccc3ccccc23)CC2(CCCC(COC(=O)NCCC(C)C)O2)O1` (stereo not given in full), the composite z-score was 0.603 in assay [1]; -0.431 in [2]; -0.225 in [3]; 0.604 in assay [4]; 0.123 in [5]; -0.278 in assay [6]. For the same compound, the composite z-score in the assay on Lefty1 was 0.129; in assay [8], 0.757; in assay [10] it was -0.0404; in [15], 1.8; in [16], -0.231; in the assay with Torsin-1A (Homo sapiens) [17] it was 1.5. Further, the composite z-score in the assay with Torsin-1A (Homo sapiens) [18] is -0.359; in assay [19], -0.226. Moreover, the z-score was -0.0858 in [7]; 0.871 (inactive) in [9]; 0.0896 (inactive) in assay [11]; -0.863 (inactive) in [12]; -0.525 (inactive) in [13]; 0.214 (inactive) in [14].

Regarding `COC(=O)CC=C[C@@H](C)[C@@H](C=NOC[C@@H](O)[C@H]1O[C@@H]2OC(C)(C)O[C@@H]2[C@H]1O)NS(=O)(=O)c1ccc(C)cc1`, the composite z-score in assay [1] is 1.93; in assay [2] it was 0.607; in assay [3], -0.196; in [4], -0.174; in assay [5] it was 0.597; in assay [6], 0.276. Besides, the composite z-score in the assay on Lefty1 is 0.223; in assay [8] it was 0.0146; in [10] it was 0.242; in [15], -0.0169; in [16] it was 0.163; with Torsin-1A (Homo sapiens) [17], 0.92. For the same compound, the composite z-score with Torsin-1A (Homo sapiens) [18] amounted to 0.387; in assay [19], 0.288. Besides, the z-score is -0.656 in [7]; 0.543 (inactive) in assay [9]; 0.0198 (inactive) in assay [11]; 0.603 (inactive) in assay [12]; -0.245 (inactive) in assay [13]; 0.285 (inactive) in assay [14].

For the compound `CO[C@H]1COC(=O)[C@H](C)NC(=O)[C@@H](C)COC(=O)[C@H]2CCCN2C(=O)CC=C[C@H]1C`, the composite z-score in assay [1] was -0.395; in [2], 0.185; in assay [3], 0.0089; in [4], -0.157; in assay [5], 0.593; in assay [6], 0.806. For the same compound, the composite z-score with Lefty1 was 0.632; in assay [8], -0.375; in assay [10] it was 0.139; in [15], -0.323; in assay [16], -0.121; with Torsin-1A (Homo sapiens) [17], -0.0249. Moreover, the composite z-score with Torsin-1A (Homo sapiens) [18] amounted to 0.182; in [19] it was 1.4. In addition, the z-score in assay [7] is -0.392; in assay [9], 0.574 (inactive); in assay [11], 0.191 (inactive); in [12] it was -0.312 (inactive); in assay [13], -0.906 (inactive); in assay [14] it was -0.432 (inactive).

Consider `CC(C)(C)N1C(=O)[C@H]2[C@H]3[C@H](O)[C@H](O)CC(=O)[C@@H]3CC[C@H]2C1=O`, for which the composite z-score was -0.0303 in assay [1]; 0.237 in assay [2]; -0.0066 in [3]; -0.642 in [4]; 0.539 in assay [5]; 1.08 in [6]. For the same compound, the composite z-score with Lefty1 is 0.49; in assay [8], 0.138; in assay [10], -0.0326; in assay [15], 0.179; in [16], -0.109; with Torsin-1A (Homo sapiens) [17], 0.236. Moreover, the composite z-score turned out to be 0.261 with Torsin-1A (Homo sapiens) [18] and 0.525 in [19]. Moreover, the z-score in assay [7] was -0.662; in [9], 0.166 (inactive); in assay [11], -1.07 (inactive); in [12] it was -0.25 (inactive); in assay [13] it was -0.93 (inactive); in assay [14] it was -0.785 (inactive).

`C=CC[C@@H]1C=C[C@H](ON=C(C)CCN2CCc3nc(-c4ccccc4)c(-c4ccccc4)cc3C2)[C@@H](CO)O1`: the composite z-score is 0.133 in assay [1]; 0.876 in assay [2]; -0.372 in assay [3]; 0.727 in [4]; 0.787 in [5]; 0.362 in assay [6]. In addition, the composite z-score in the assay with Lefty1 was 0.736; in assay [8], 0.169; in assay [10], 0.0399; in assay [15], 0.313; in assay [16], -0.0719; in the assay with Torsin-1A (Homo sapiens) [17] it was 0.593. For the same compound, the composite z-score amounted to 0.415 with Torsin-1A (Homo sapiens) [18] and 1.12 in assay [19]. Moreover, the z-score is 2.3 in assay [7]; -0.118 (inactive) in assay [9]; -0.648 (inactive) in assay [11]; -0.117 (inactive) in assay [12]; -0.0033 (inactive) in [13]; -1.03 (inactive) in assay [14].
